Measured values reported in ChEMBL document CHEMBL3988442, “University of Dundee, Small-Polar-MMV Screening Library” (2021).

What was measured:
[1] = biological target: T1, Aspartate--tRNA(Asp/Asn) ligase (Mycobacterium tuberculosis (strain ATCC 25618 / H37Rv)) (UniProt P9WFW3); experiment: Assay for Asp RNA synthetase-1 from Mycobacterium tuberculosis; assay type: functional; set-up: scale not given: direction of the effect not stated beside the values; settings: 30 µM; note: in the data most compounds retested in dose-response had high values
T1 sequence (whole entry): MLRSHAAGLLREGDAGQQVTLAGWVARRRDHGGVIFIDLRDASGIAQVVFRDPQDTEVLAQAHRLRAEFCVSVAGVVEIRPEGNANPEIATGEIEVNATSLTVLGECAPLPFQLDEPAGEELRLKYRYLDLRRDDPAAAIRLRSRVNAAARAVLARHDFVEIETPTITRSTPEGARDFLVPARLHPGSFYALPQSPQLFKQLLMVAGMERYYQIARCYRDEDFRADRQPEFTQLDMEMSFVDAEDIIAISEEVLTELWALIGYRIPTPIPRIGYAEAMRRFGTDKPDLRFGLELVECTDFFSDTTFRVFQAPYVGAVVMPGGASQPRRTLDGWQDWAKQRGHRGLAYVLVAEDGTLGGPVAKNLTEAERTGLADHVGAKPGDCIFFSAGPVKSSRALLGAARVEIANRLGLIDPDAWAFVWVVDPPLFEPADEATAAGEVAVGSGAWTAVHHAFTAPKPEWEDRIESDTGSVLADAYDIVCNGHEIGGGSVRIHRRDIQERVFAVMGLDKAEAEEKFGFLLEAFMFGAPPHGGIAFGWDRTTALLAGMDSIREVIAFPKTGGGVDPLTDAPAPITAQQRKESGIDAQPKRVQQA

[2] = biological target: Shiga toxin 2 (Escherichia coli O157:H7) (UniProt P09385+P09386); experiment: E. coli 0.157:H7 Shiga Toxin SOP - stx2 screening assay; assay type: functional; set-up: scale not given: direction of the effect not stated beside the values; settings: 30 µM

| Compound | Percent Effect [1] [%] | Percent Effect [2] [%] |
| --- | --- | --- |
| COc1ccc(CN2C[C@@H]3COC[C@]3(CN(C)C)C2)cc1 | 2.52 | 3.85 |
| O=C1N(CC2CC2)CCC12CCN(c1ncccn1)CC2 | 3.3 | -4.25 |
| O=C(c1cccnc1O)N(Cc1ccsc1)CC1CCCO1 (stereo not drawn) | -1.37 | -27.4 |
| O=C(Nc1ccccc1F)N1CCN(Cc2noc(C3CC3)n2)CC1 | 1.99 | -11.6 |
| CCOCC1CN(C(=O)C2=CCCC2)Cc2cnn(CC)c21 (stereo not drawn) | -0.107 | 3.46 |
| COc1ccc(CNC(=O)Nc2cccnc2N2CCCC2)cc1O | 0.235 | 10.6 |
| Cc1ncsc1C(=O)NCCSCCCO | -4.34 | -35.1 |
| Cc1csc([C@@H]2C[C@@H]3CCN(C(=O)c4ccnnc4)C[C@H]3O2)n1 | -2.11 | -6.67 |
| COCCNC(=O)[C@H]1CN(c2nnc(C)s2)C[C@H]2OCC[C@@H]12 | -1.22 | -23.9 |
| Cc1nc(C)n(CC2CCCCN2CC(=O)Nc2ccncc2)n1 (stereo not drawn) | -1.82 | -16.8 |
| O=C(NCCn1ccnc1)N1CCN(c2nccs2)CC1 | 2.45 | -47.2 |
| CNS(=O)(=O)c1ccc(C(=O)NC2CCOc3ccccc32)o1 (stereo not drawn) | -4.13 | 5.97 |
| CS(=O)(=O)NC[C@]12COC[C@H]1CN(C(=O)Cc1ccccc1F)C2 | 6.16 | -11.5 |
| CN(C)C(=O)C1CN(Cc2c[nH]cn2)CCN(C2CCOCC2)C1 (stereo not drawn) | 0.313 | -8.14 |
| CN(Cc1cscn1)C1CCCN(Cc2noc(C3CC3)n2)C1 (stereo not drawn) | -2.67 | 0.508 |
| CN(CCNC(=O)NCc1ccncc1)C1CCCC1 | -2.09 | 8.07 |
| COCCOc1ccc(NC(=O)N2CCCC2c2ccncc2)cn1 (stereo not drawn) | 0 | 19 |
| COc1cnc(C2(O)CCN(C(=O)c3cccnc3)CC2)c(OC)n1 | 0.313 | 17.2 |
| COc1cc(N2C[C@H]3OCC[C@H]3[C@H](C(=O)NC3CC3)C2)ncn1 | 3.81 | -2.62 |
